The source of these data is PubChem BioAssay.

A short description of experiment [1]: compounds altering viability of human ES cells (AID 493140; call rule not given here;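 also: cells exposed to compounds for four days before counting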). As to conditions: human embryonic stem cell survival screen; stronger effect = higher value.
The nature of experiment [2]: P. berghei load reduction in hepatocytes – cell-based, HepG2, luciferase luminescence, HepG2 viability, primary screen (AID 624349).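 Also: 100% = mean of DMSO negative control wells on the same plate.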 The settings on record: P. berghei liver stage in HepG2, luciferase luminescence, concentration not given here; parasite load remaining: stronger effect = lower value; viability: measured here: HepG2 viability without parasites.
Experiment [3] can be described thus: Wnt pathway potentiators raising nuclear beta-catenin – imaging, WNT3A-conditioned medium, mouse C2C12, NPC library, primary screen (AID 1117326; in the data active = nuclear beta-catenin stimulation mostly above about 4.2%, no sharp cut-off; inactive = mostly below about 10%). As to conditions: stronger effect = higher value.
The nature of experiment [4]: stimulators of insulin release from INS-1E, primary screen, cell-based, 5 mM glucose, NPC library (AID 1117329;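 active = compound raises insulin release from rat beta cells at 5 mM glucose, no numeric limit stated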). The settings on record: rat INS-1E insulin secretion, at 10 µM, stronger effect = higher value.
A short description of experiment [5]: growth inhibition of GSK3B-pretreated HCT116 cells – cell-based, CellTiter-Glo, 0.2 to 20 µM (AID 1117336;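 active = compounds lowering colon cancer cell viability after pretreatment blocking the GSK3B kinase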). The settings on record: HCT116 viability after GSK3B inhibitor, at 20 µM, stronger effect = higher value.
Experiment [6] is described as follows: inhibition of endothelial tube formation, primary screen, imaging, VEGF stimulated, CD31 staining, tube area, NPC library (AID 1117340;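 active = compound that reduces growth-factor-driven endothelial tube area in a mixed cell culture, no cutoff stated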). The settings on record: VEGF-stimulated ADSC/ECFC co-culture, at 10 µM, stronger effect = higher value.
The nature of experiment [7]: GLP1 release stimulators, primary, NCI-H716, NPC library (AID 1117341;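 active = compound raises GLP1 secretion from the human gut endocrine cells, with no numeric limit stated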). As to conditions: NCI-H716 cells, at 10 µM, stronger effect = higher value.
Experiment [8] in a line: HCT116 colon cancer cell growth inhibition, primary screen, CellTiter-Glo luminescence, NPC library (AID 1117342;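 active = compounds that lower survival of HCT116 colon cancer cells in the luminescence readout, no numeric limit stated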). As to conditions: at 20 µM (top of the series).
Experiment [9] in a line: reduced SW480 viability measured with CellTiter-Glo, NPC library, primary (AID 1117343;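 active = compounds that lower viability of the colon cancer cells in the luminescence readout, with no numeric limit stated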). As to conditions: CellTiter-Glo luminescence; at 20 µM (top of the series) unless noted.
Experiment [10] in a line: NPC library primary testing for decreased DLD-1 cell viability via CellTiter-Glo (AID 1117346;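 active = compounds that lower survival of DLD-1 colon cancer cells in the luminescence readout, no cutoff given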). The settings on record: DLD-1 viability, CellTiter-Glo luminescence; at 20 µM (top of the series).
Experiment [11] can be described thus: EMT-state selective cytotoxicity in co-culture – imaging, PC-3E GFP, TEM4-18 mCherry, primary screen (AID 1345086;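 active = compounds killing one labelled cell type while sparing the other, by normalised counts and ratio limits, not self-fluorescent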;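 as to all read-outs here: cells exposed to compound for 72 h before imaging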;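 as to red/green cell ratio (normalised): normalised mesenchymal count divided by normalised epithelial count so high means epithelial killing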). As to conditions: PC-3E GFP / TEM4-18 mCherry co-culture, imaging cell counts, at 1 µM; for red/green cell ratio (normalised): actives lie on both sides, counts scaled to control wells, 1 = unselective.
Experiment [12] can be described thus: viability loss with induced miR-34 in A549 – imaging, A549 dox-inducible miR-34, nuclei and caspase counts, primary screen (AID 1347080;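 active = compounds whose cell count with miR-34 switched on is under 0.7 times the count with it off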). As to conditions: A549 miR-34 inducible, Hoechst nuclei count, 48 h.
A short description of experiment [13]: MELAS cybrid and Rieske KO viability enhancers – cell-based, MELAS cybrids, Rieske KO mouse fibroblasts, CellTiter-Glo, primary screen (AID 1508586;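 active = mean z-score across replicates of 1.96 or higher in either the MELAS or the Rieske mutant cell line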;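 also: z relative to plate mean and SD of compound and empty wells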). As to conditions: low glucose.
In experiment [14] the target is NAD(+) hydrolase SARM1 (Homo sapiens) (UniProt Q6SZW1). Briefly: blocking NAD cleavage by SARM1 SAM-TIR – cell lysate, NAD-Glo luminescence (AID 1508614;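 active = compound whose remaining NAD level is above about 45 nM, limit read from the data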;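 also: higher remaining NAD means stronger inhibition of SARM1 NADase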). As to conditions: SAM-TIR HEK293T lysate NADase, at 1 µM, stronger effect = higher value.
Setting [15] is: measured here: epithelial PC-3E GFP cell survival.
[16] abbreviates: measured here: mesenchymal TEM4-18 mCherry cell survival.
Setting [17] is: stronger effect = lower value, cell number ratio, induced over uninduced.
Setting [18] is: measured here: relative caspase fold change +Dox/-Dox.
Setting [19] is: measured here: total cells with miR-34 induction, stronger effect = lower value.
The mark [20] stands for this setting: measured here: total cells without miR-34 induction.
The mark [21] stands for this setting: MELAS cybrid survival, CellTiter-Glo 48 h, stronger effect = higher value.
Where [22] appears, read: Rieske KO mouse fibroblast survival, CellTiter-Glo 72 h.

Structures are written as SMILES. Where “and” joins values, the source holds several entries; their conditions need not be identical. Identical values can stand only once. Calls of active or inactive are those of the source. Rule as the data show it, unless noted: active = parasite load remaining mostly below about 12% (no sharp cut-off); inactive = mostly above about 10%.

NAD(+) hydrolase SARM1 (Homo sapiens), sequence (Q6SZW1 whole entry, looked up): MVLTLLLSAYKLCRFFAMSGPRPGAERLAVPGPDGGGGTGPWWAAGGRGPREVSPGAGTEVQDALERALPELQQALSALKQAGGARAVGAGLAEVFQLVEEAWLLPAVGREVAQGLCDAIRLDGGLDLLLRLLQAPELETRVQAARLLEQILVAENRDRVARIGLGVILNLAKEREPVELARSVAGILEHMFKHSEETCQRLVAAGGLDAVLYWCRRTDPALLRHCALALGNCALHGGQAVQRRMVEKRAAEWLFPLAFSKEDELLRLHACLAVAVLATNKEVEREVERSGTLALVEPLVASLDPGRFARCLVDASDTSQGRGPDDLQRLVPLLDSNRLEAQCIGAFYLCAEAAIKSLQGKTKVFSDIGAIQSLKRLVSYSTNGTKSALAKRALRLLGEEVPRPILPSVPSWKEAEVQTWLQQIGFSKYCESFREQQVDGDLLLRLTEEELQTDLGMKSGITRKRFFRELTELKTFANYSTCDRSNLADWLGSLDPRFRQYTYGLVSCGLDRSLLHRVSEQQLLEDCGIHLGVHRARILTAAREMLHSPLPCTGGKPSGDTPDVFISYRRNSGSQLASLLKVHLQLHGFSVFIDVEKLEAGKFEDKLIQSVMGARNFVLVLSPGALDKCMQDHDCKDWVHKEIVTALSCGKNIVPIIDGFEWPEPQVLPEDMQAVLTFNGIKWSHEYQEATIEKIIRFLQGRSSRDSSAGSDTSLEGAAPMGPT

Take `CCCCNc1ccc(C(=O)OCCOCCOCCOCCOCCOCCOCCOCCOCCOC)cc1`: the survival in experiment [1] is 33.2 (inactive). Further, the parasite load remaining in experiment [2] was 14% (inactive) and 88.5% (inactive). Moreover, the viability in experiment [2] was 47.7% and 90.2%. For the same compound, the nuclear beta-catenin stimulation in experiment [3] (at 10 µM) is -0.8% (inactive); in experiment [3] (stimulation, at 2 µM), 0.5%. Also, in [4], the insulin secretion stimulation was -2.3% (inactive). In [5], the viability decrease is 9.3% (inactive). Also, the tube area decrease in experiment [6] is 4.2% (inactive). In experiment [7], the GLP1 secretion stimulation is -2.3% (inactive). Further, the inhibition of viability in [8] is 31.5% (inactive). The figures for the viability decrease (inhibition) in experiment [9] and in experiment [10] were 13% (active) and -17.6% (inactive), respectively. For the same compound, in experiment [11], the red/green cell ratio (normalised) was 1.21 (inactive). Moreover, the normalised cell number in experiment [11] (setting [15]) amounted to 0.86; in experiment [11] (setting [16]), 1.04. Besides, the fold change was 0.937 (inactive) in experiment [12] (setting [17]) and 1.37 in [12] (setting [18]). In addition, the cell count is 8120 in experiment [12] (setting [19]) and 8660 in [12] (setting [20]). Moreover, the results for the z-score in experiment [13] (setting [21]) and in experiment [13] (setting [22]) were -0.167 (inactive) and 0.149, respectively. In addition, the remaining NAD in experiment [14] was 10 nM (inactive).

Consider `O=C1OC(CN2CCOCC2)CN1/N=C/c1ccc([N+](=O)[O-])o1` (stereo unspecified), for which the parasite load remaining in experiment [2] was 37.8% (inactive). Also, the viability in experiment [2] was 89.8%. Further, the nuclear beta-catenin stimulation in experiment [3] (at 10 µM) was 1.3% (inactive); in experiment [3] (stimulation, at 2 µM), 3.6%. Besides, in [4], the insulin secretion stimulation was -1.4% (inactive). Further, in [5], the viability decrease was 31.8% (inactive). Further, the tube area decrease in experiment [6] was -4.4% (inactive). Further, the GLP1 secretion stimulation in [7] was -0.3% (inactive). The inhibition of viability in [8] is 24.6% (inactive). Further, the viability decrease (inhibition) in experiment [9] was 22% (inactive); in experiment [10], -32.5% (inactive). Moreover, in experiment [11], the red/green cell ratio (normalised) is 1.05 (inactive). The normalised cell number in experiment [11] (setting [15]) was found to be 1.05; in [11] (setting [16]), 1.1. The fold change was 0.949 (inactive) and 0.857 (inactive) in experiment [12] (setting [17]); 0.904 and 1.34 in experiment [12] (setting [18]). Also, the cell count in [12] (setting [19]) was 8490 and 8240; in [12] (setting [20]), 8940 and 9610. In addition, the z-score in experiment [13] (setting [21]) is -1.3 (inactive); in [13] (setting [22]), -1.11. Further, in experiment [14], the remaining NAD was 10 nM (inactive).

For the compound `Cc1cc2nc3ccc(=[N+](C)C)cc-3sc2cc1N`, the nuclear beta-catenin stimulation in experiment [3] (at 10 µM) is 21.6% (inactive); in experiment [3] (stimulation, at 2 µM) it was 1%. In addition, in experiment [4], the insulin secretion stimulation was -0.6% (inactive). Moreover, the viability decrease in experiment [5] was 90.5% (active). The tube area decrease in [6] is 108% (active). For the same compound, the GLP1 secretion stimulation in experiment [7] was -3.7% (inactive). Also, in experiment [8], the inhibition of viability is 82.7% (active). Besides, the viability decrease (inhibition) is 85% (active) in experiment [9] and 38.4% (inactive) in experiment [10]. The red/green cell ratio (normalised) in [11] was 1.59 (inactive). The normalised cell number in [11] (setting [15]) is 0.17; in [11] (setting [16]), 0.28. In addition, the values for the fold change in experiment [12] (setting [17]) and in experiment [12] (setting [18]) were 1.11 (inactive) and 1.04, respectively. In addition, the cell count amounted to 2760 in experiment [12] (setting [19]) and 2500 in experiment [12] (setting [20]). For the same compound, the remaining NAD in experiment [14] is 10 nM (inactive).

With `Cc1c(N)c(=O)n(-c2ccccc2)n1C`, in experiment [1], the survival was 19.6 (inactive). In [2], the parasite load remaining was 27.9% (inactive) and 86.5% (inactive) and 114% (inactive). The viability in [2] was 47% and 66.5% and 89.3%. Besides, the nuclear beta-catenin stimulation in experiment [3] (at 10 µM) is 1.1% (inactive); in [3] (stimulation, at 2 µM) it was 1.8%. Also, in experiment [4], the insulin secretion stimulation was -0.3% (inactive). Besides, the viability decrease in [5] is -9.25% (inactive). In addition, the tube area decrease in [6] is -13.4% (inactive). Besides, the GLP1 secretion stimulation in [7] is 1.1% (inactive). In experiment [8], the inhibition of viability was -5.1% (inactive). Moreover, the viability decrease (inhibition) in experiment [9] was 45.9% (inactive); in experiment [10], 10.9% (inactive). Further, the red/green cell ratio (normalised) in experiment [11] was 0.99 (inactive). Further, the normalised cell number in experiment [11] (setting [15]) was determined as 1.14; in [11] (setting [16]), 1.13. The fold change in experiment [12] (setting [17]) is 0.844 (inactive); in [12] (setting [18]), 1.06. In addition, the cell count in experiment [12] (setting [19]) was 8260; in [12] (setting [20]), 9790. For the same compound, the z-score in [13] (setting [21]) is -0.073 (inactive); in experiment [13] (setting [22]), -0.119.
